Values joined by “and” are separate entries in the source; they are usually repeats but may differ in a detail not shown here. Equal values may be shown once. Active and inactive are the calls of the source.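 How the source made its calls, unless noted: active means compounds whose cell count with miR-34 switched on is under 0.7 times the count with it off; inactive means the rest.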
How the values were obtained:
[1] = test system: Aerobactin synthetase IucA (Klebsiella pneumoniae); assay: inhibition of K. pneumoniae IucA enzyme – biochemical, Tocris library, absorbance (AID 1345561; call rule not given here;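 further: 100% = enzyme without compound and 0% = no enzyme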); details: purified IucA enzyme assay, absorbance (OD) read-out; stronger effect = lower value;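 tested at 8 µM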
[2] = viability loss with induced miR-34 in A549 – imaging, A549 dox-inducible miR-34, nuclei and caspase counts, primary screen (AID 1347080); details: A549 miR-34 inducible, Hoechst nuclei count, 48 h
[3] = galactose survival enhancers in mitochondrial complex I cybrids – cell-based, galactose medium, ATP luminescence, primary screen (AID 1645843;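 active means z-score of at least 1.8 in each of two replicates, scored against plate mean and spread of sample wells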;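 further: positive z means more ATP and so rescue of galactose-driven cybrid death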); details: complex I mutant cybrid cells, 72 h, stronger effect = higher value
[4] = stronger effect = lower value, cell number ratio, induced over uninduced
[5] = measured here: relative caspase fold change +Dox/-Dox
[6] = measured here: total cells with miR-34 induction, stronger effect = lower value
[7] = measured here: total cells without miR-34 induction

Row | Compound | remaining activity [1] | fold change [2, 4] | fold change [2, 5] | cell count [2, 6] | cell count [2, 7] | z-score [3]
1 | COc1ccc(CC(=O)NC(/N=C(\NC#N)Nc2cccc3ncccc23)C(C)(C)C)cc1OC (configuration not stated) | 122% (inactive) | 0.95 (inactive) | 1.31 | 9530 | 10000 | 0.08 (inactive)
2 | O=S(=O)(NCCCCCCc1ccccc1)c1cccc2c(Cl)cccc12 | 101% (inactive) | 0.934 (inactive) | 0.599 | 8620 | 9230 | -1.14 (inactive)
3 | COC(=O)[C@H](Cc1ccc([N+](=O)[O-])cc1)NC(=O)c1cccc2ccccc12 | 101% (inactive) | 0.968 (inactive) | 0.966 | 9700 | 10000 | -0.13 (inactive)
4 | O=C(NC1CCN(Cc2ccccc2)CC1)c1ccc(I)cc1 | 113% (inactive) | 0.862 (inactive) | 0.815 | 6720 | 7800 | -0.755 (inactive)
5 | OC(CCCN1CCN(c2ncc(F)cn2)CC1)c1ccc(F)cc1 (configuration not stated) | 116% (inactive) | 0.931 (inactive) | 0.869 | 7880 | 8470 | -0.495 (inactive)
6 | Ic1cc(-c2ccccc2)ncn1 | 120% (inactive) | 0.965 (inactive) | 1.73 | 8200 | 8500 | 0.11 (inactive)
7 | CC(=O)c1ccc2c(c1)[C@@H]1C=CC[C@@H]1[C@H](c1cc3c(cc1Br)OCO3)N2 | 128% (inactive) | 1.21 (inactive) and 1.03 (inactive) | 0.332 and 1.3 | 2540 and 1820 | 2100 and 1760 | -0.965 (inactive)
8 | C[C@H](NC[C@H](O)CP(=O)(O)Cc1ccccc1)c1ccc(Cl)c(Cl)c1 | 111% (inactive) | 0.949 (inactive) | 1.04 | 8740 | 9210 | 0.06 (inactive)
9 | CCc1cc2c(c(CC)n1)CCC(=O)N2Cc1ccc(-c2ccccc2-c2nn[nH]n2)cc1 | 89.1% (inactive) | 0.902 (inactive) | 0.831 | 8410 | 9320 | 1.93 (inactive)
10 | O=C1c2ccccc2C(Cc2ccnc(F)c2)(Cc2ccnc(F)c2)c2ccccc21 | 102% (inactive) | 0.93 (inactive) | 1.37 | 8150 | 8760 | 0.3 (inactive)
11 | NC(C(=O)O)c1cc(O)ccc1Cl (configuration not stated) | 120% (inactive) | 1.01 (inactive) | 0.855 | 9170 | 9110 | 4.21 (active)
12 | COc1ccc(NC(=O)c2cc(OCCCN(C)C)nn2Cc2ccccc2)cc1 | 99.8% (inactive) | 0.937 (inactive) | 1.3 | 8250 | 8810 | -0.3 (inactive)
13 | CN(CCOc1ccc(CC(Nc2ccccc2C(=O)c2ccccc2)C(=O)O)cc1)c1ccccn1 (configuration not stated) | 103% (inactive) | 0.954 (inactive) | 1.08 | 7420 | 7780 | 1.48 (inactive)
14 | CN1c2cc3c(cc2N=C(c2ccc(C(=O)O)cc2)c2ccccc21)C(C)(C)CCC3(C)C | 106% (inactive) | 0.924 (inactive) | 2 | 7660 | 8280 | -0.495 (inactive)
15 | c1ncc(CC2CCNCC2)[nH]1 | 101% (inactive) | 0.95 (inactive) | 0.717 | 8900 | 9370 | 0.095 (inactive)
16 | O=C1NN(C(=O)Nc2ccc(Br)cc2)[C@@H](c2ccccc2)[C@@H]1c1ccccc1 | 127% (inactive) | 0.887 (inactive) | 0.737 | 9100 | 10300 | 0.225 (inactive)
17 | COc1cc2c(cc1OC)C(c1ccc(N)cc1)=NNC(=O)C2 | 103% (inactive) | 1.07 (inactive) | 0.53 | 4030 | 3760 | 0.045 (inactive)
18 | CCc1cc(C(C)=O)c(O)cc1OCCCCCC(C)(C)c1nn[nH]n1 | 116% (inactive) | 0.891 (inactive) | 1.51 | 7060 | 7920 | -0.21 (inactive)
19 | COc1cc(Br)c(S(=O)(=O)Nc2ccc(Cl)c(O[C@@H]3CCN(C)C3)c2)cc1OC | 112% (inactive) | 0.925 (inactive) | 1.74 | 5240 | 5660 | -0.645 (inactive)
20 | CCCc1c(OCCCOc2ccc(OCC(=O)O)cc2)ccc(CC=O)c1O | 117% (inactive) | 0.911 (inactive) | 0.927 | 9560 | 10500 | 1.5 (inactive)
21 | N[C@H]1CCN(O)C1=O | 122% (inactive) | 1.02 (inactive) | 0.709 | 8480 | 8300 | -0.005 (inactive)
22 | COc1cc([C@@H]2c3cc4c(cc3C(OC3OC5COC(C)OC5C(O)C3O)C3COC(=O)[C@@H]32)OCO4)cc(OC)c1O (some centres not stated) | 116% (inactive) | 1.07 (inactive) | 0.575 | 4900 | 4590 | -0.765 (inactive)
23 | CCOC(=O)C1CSC(Cc2ccc(OCc3ccc([N+](=O)[O-])cc3)cc2)N1 (configuration not stated) | 95.4% (inactive) | 0.923 (inactive) | 1.54 | 8250 | 8940 | -0.58 (inactive)
24 | CCCCCCCCC(=O)NCc1cc(OC)c(O)cc1I | 120% (inactive) | 0.949 (inactive) | 0.652 | 8140 | 8580 | -0.615 (inactive)

Row | Compound | remaining activity [1] | fold change [2, 4] | fold change [2, 5] | cell count [2, 6] | cell count [2, 7] | z-score [3]
25 | Cn1cnnc1Sc1c([N+](=O)[O-])ncn1C | 103% (inactive) | 0.949 (inactive) | 1.89 | 8370 | 8820 | -0.12 (inactive)
26 | CCCOc1ccc(Br)cc1-c1cc(-c2ccc(Cl)cc2)[nH]c1-c1ccncc1 | 102% (inactive) | 0.969 (inactive) | 1.19 | 8200 | 8460 | 0.1 (inactive)
27 | O=C1c2ccccc2CCC1CNCCc1ccc(O)cc1 (configuration not stated) | 104% (inactive) | 0.994 (inactive) | 0.835 | 8920 | 8970 | -1.23 (inactive)
28 | Cc1ccc(CC2(O)CCN(CCOc3ccc(O)cc3)CC2)cc1 | 89.8% (inactive) | 0.939 (inactive) | 2.38 | 7760 | 8270 | -0.49 (inactive)
29 | C=C1C(=O)O[C@@H]2/C=C(\C)CC/C=C(\C)CC[C@@H]12 | 118% (inactive) | 1.04 (inactive) | 1.29 | 8100 | 7810 | -0.605 (inactive)
30 | N[C@H](C(=O)O)c1ccc(O)c(C(=O)O)c1 | 98.7% (inactive) | 0.912 (inactive) | 0.711 | 8900 | 9760 | -0.325 (inactive)
31 | NC(=O)N/N=C/c1ccc(Oc2ccc(F)cc2)cc1 | 94.3% (inactive) | 0.798 (inactive) | 2.22 | 7090 | 8890 | 0.135 (inactive)
32 | COc1cccc(NC(=O)/C=C/c2ccc(Cl)cc2)c1 | 93.6% (inactive) | 0.9 (inactive) | 1.32 | 5860 | 6510 | 0.75 (inactive)
33 | CN(Cc1ccccc1)C(=O)[C@H](Cc1ccc2ccccc2c1)NC(=O)[C@@H]1CCCN1C(=O)Nc1ccccc1[N+](=O)[O-] | 123% (inactive) | 0.972 (inactive) | 1.17 | 5700 | 5860 | 1.83 (active)
34 | COC(=O)c1ccccc1NC(=O)c1ccc(F)cc1 | 99.3% (inactive) | 0.965 (inactive) | 0.872 | 7260 | 7520 | 0.635 (inactive)
35 | CCCCOC(=O)c1cc2c(cn1)[nH]c1ccccc12 | 96.6% (inactive) | 0.861 (inactive) | 0.7 | 7200 | 8360 | 1.05 (inactive)
36 | CC(=O)N(OCc1ccccc1)[C@@H]1c2cc(C#N)ccc2OC(C)(C)[C@H]1O | 105% (inactive) | 0.887 (inactive) | 0.973 | 8320 | 9380 | 0.705 (inactive)
37 | COc1ccc(C2CC(c3c(O)cc(C)oc3=O)=NCCS2)c(OC)c1 (configuration not stated) | 98.6% (inactive) | 1.45 (inactive) | 2.3 | 1350 | 929 | -0.235 (inactive)
38 | CCOc1ccccc1O[C@H](c1ccccc1)[C@H]1CNCCO1 (racemic) | 119% (inactive) | 0.937 (inactive) | 0.923 | 7740 | 8260 | -0.36 (inactive)
39 | CCCc1c(OCC(O)COc2ccc3c(=O)cc(C(=O)O)oc3c2CCC)ccc(C(C)=O)c1O (configuration not stated) | 110% (inactive) | 0.998 (inactive) | 0.8 | 8250 | 8260 | 3.91 (active)
40 | Cc1cc(C)cc(C(=O)N(C)[C@H](Cc2ccc(-c3ccccc3)cc2)C(=O)N[C@@H](Cc2c[nH]c3ccccc23)C(=O)O)c1 | 125% (inactive) | 0.884 (inactive) | 0.967 | 8970 | 10100 | 7.92 (active)
41 | C[C@H]([C@@H](O)c1ccc(O)cc1)N1CCC(Cc2ccccc2)CC1 (racemic) | 93.2% (inactive) | 0.927 (inactive) | 0.793 | 8080 | 8720 | -1.02 (inactive)
42 | Cc1cc(C)c(N(Cc2ccccc2)S(=O)(=O)c2ccc(OCCNC(=O)c3cc4ccccc4o3)cc2)c(C(=O)NO)c1 | 101% (inactive) | 0.895 (inactive) | 0.617 | 2050 | 2290 | -0.695 (inactive)
43 | CCC(=O)NC1Cc2ccccc2C(c2ccccc2)C1 (configuration not stated) | 124% (inactive) | 1.02 (inactive) | 1.01 | 8500 | 8340 | 0.46 (inactive)
44 | CCCN(C/C=C/I)C1CCc2cccc(O)c2C1 (configuration not stated) | 123% (inactive) | 0.893 (inactive) | 1.14 | 8040 | 9000 | -0.945 (inactive)
45 | CSc1cc2c(cc1C(F)(F)F)N(C(=O)Nc1cccnc1)CC2 | 112% (inactive) | 0.921 (inactive) | 0.728 | 9460 | 10300 | 0.05 (inactive)
46 | CN(C)CCC1(c2ccc(Cl)cc2)Cc2ccccc2C(=O)O1 (configuration not stated) | 122% (inactive) | 0.975 (inactive) | 1.4 | 7700 | 7900 | -0.195 (inactive)
47 | Cc1c(C2CCN(CCc3ccccc3)CC2)noc1-c1ccc(Cl)cc1 | 92.3% (inactive) | 0.891 (inactive) | 0.892 | 6770 | 7590 | -0.21 (inactive)

From PubChem BioAssay
